The text below walks through data of PubChem BioAssay.

The nature of assay [1]: rapamycin-like changes in RPL19A-GFP expression – cell-based, S. cerevisiae, multiplex flow cytometry, primary screen (AID 1862; in the data active means percent of DMSO control GFP below about 86%;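 further: lower values mimic rapamycin by blocking the RPL19A rise seen in DMSO cells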). The following applies: S. cerevisiae RPL19A-GFP strain, flow cytometry fluorescence, 3 h; at 10 µM; stronger effect = lower value. A general note: A flow cytometer gives signals particle by particle.
A short description of assay [2]: TOR pathway GLN3 branch reporter MEP2-GFP changes – S. cerevisiae, multiplex flow cytometry, primary screen (AID 1867;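 active means GFP response, as percent of the DMSO control, above the screen-wide mean plus 3 SD, about 139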;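 further: median GFP channel fluorescence of barcode-gated MEP2-GFP cells measured by flow cytometry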). The following applies: S. cerevisiae MEP2-GFP strain, 3 h, at 10 µM, stronger effect = higher value, 100% means same as DMSO wells.
Assay [3] can be described thus: TOR pathway RTG branch CIT2 reporter changes – S. cerevisiae, GFP fusion, multiplex flow cytometry, primary screen (AID 1870;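 active means percent response above a set limit, the screen-wide mean plus 3 SD, cut at about 130% in these data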;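 further: barcoded CIT2-GFP strain pooled with four other GFP strains with rapamycin as positive control; median GFP fluorescence per well over plate mean of DMSO wells so 100% = DMSO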). To be noted: S. cerevisiae CIT2-GFP expression, 3 h, at 10 µM, stronger effect = higher value.
A short description of assay [4]: TOR pathway LAP4-GFP level changes – S. cerevisiae, multiplex flow cytometry, primary screen (AID 1873;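 active means GFP signal, as percent of the solvent control, above the screen mean plus 3 SD, about 149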). To be noted: S. cerevisiae LAP4-GFP expression, 3 h, at 10 µM, stronger effect = higher value.
Assay [5] in a line: reduced mouse 2C T cell binding to pMHC/ICAM-1 vesicles – MLPCN validation set, flow cytometry, LFA-1/ICAM-1 modulator project, pilot screen (AID 2523;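 active means response below a set limit, under 55% cells CD8-positive and vesicle-bound, and CD8 cells' 90th-percentile brightness under 279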;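 on vesicle binding response: mean PE anti-B7-1 fluorescence of CD8+ cells relative to row control; 100% = QL9-loaded vesicles with DMSO vehicle in the same plate row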). The following applies: 2C mouse CD8+ T cells, at 7 µM, stronger effect = lower value; double positive events: measured here: CD8+/vesicle+ event percentage.
The target in assay [6] is Integrin beta-1 (Homo sapiens) + Integrin alpha-4 (Homo sapiens) (UniProt P13612+P05556). Kind of assay: alpha4beta1 integrin LIBS antibody binding reduction – U937 cells, HUTS-21 mAb, flow cytometry, validation set, VLA-4 allosteric modulator project, pilot screen (AID 2674;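 active means inhibition above 50%, about 3 SD of the validation set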;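 further: antibody binding induced by the VLA-4 ligand LDV present at three times its Kd; 0% = LDV ligand with antibody and no compound and 100% = antibody without LDV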). The following applies: HUTS-21 LIBS mAb binding, at 6.7 µM, stronger effect = higher value, binding induced by LDV ligand.
Integrin beta-1 (Homo sapiens) + Integrin alpha-4 (Homo sapiens), sequence (P05556 whole entry, looked up): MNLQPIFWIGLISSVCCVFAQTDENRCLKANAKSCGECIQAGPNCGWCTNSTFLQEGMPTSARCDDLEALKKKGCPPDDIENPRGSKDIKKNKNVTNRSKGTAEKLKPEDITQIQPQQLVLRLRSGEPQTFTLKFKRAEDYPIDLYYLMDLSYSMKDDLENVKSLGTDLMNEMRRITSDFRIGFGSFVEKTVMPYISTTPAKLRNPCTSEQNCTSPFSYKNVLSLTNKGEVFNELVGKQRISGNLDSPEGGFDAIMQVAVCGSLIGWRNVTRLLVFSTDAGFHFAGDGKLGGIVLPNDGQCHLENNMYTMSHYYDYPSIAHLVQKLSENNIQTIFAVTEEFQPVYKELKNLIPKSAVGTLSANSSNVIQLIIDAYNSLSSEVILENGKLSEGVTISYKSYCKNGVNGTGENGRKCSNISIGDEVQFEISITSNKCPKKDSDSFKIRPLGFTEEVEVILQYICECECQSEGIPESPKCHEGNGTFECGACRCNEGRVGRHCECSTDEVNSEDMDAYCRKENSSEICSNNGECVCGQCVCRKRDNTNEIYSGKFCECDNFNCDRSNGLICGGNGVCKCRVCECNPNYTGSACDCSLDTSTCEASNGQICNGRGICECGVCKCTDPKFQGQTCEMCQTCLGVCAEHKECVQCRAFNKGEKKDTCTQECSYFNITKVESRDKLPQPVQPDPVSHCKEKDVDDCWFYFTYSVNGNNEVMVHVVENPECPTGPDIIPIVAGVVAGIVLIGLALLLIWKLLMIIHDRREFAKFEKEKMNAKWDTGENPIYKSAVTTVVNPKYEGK
Integrin beta-1 (Homo sapiens) + Integrin alpha-4 (Homo sapiens), sequence (P13612 whole entry, looked up): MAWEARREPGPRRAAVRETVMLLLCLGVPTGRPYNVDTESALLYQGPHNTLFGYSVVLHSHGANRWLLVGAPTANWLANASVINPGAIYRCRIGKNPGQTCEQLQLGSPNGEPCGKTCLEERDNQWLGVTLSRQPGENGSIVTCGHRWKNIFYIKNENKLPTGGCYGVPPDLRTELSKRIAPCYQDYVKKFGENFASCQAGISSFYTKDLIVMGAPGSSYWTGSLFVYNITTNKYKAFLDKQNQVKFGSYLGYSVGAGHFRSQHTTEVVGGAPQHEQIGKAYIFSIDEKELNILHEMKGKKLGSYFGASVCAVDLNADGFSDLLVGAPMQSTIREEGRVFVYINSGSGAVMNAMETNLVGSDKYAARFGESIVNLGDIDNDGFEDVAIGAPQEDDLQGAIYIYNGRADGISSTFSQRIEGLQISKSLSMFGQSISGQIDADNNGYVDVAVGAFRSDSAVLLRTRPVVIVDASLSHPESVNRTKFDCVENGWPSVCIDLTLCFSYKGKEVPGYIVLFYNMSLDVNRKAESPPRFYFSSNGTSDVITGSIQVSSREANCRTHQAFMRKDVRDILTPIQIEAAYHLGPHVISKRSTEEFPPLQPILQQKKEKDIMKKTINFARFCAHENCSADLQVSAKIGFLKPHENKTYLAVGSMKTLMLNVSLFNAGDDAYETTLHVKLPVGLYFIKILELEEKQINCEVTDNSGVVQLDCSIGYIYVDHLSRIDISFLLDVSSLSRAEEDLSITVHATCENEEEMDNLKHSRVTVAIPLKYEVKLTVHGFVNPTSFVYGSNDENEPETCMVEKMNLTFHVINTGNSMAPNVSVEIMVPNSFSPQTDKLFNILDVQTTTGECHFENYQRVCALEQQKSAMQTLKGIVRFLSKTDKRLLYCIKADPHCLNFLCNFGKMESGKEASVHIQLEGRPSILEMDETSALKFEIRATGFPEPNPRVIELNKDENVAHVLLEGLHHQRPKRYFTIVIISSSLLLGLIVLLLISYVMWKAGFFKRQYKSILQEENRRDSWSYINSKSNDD

Assay [7] can be described thus: calorie-restriction mimetic ROS inhibitors, yeast – validation compound set, pilot screen (AID 2706;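 active means superoxide response below 65% of plate, a cut near 3 SD across the whole screen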;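 further: yeast exposed to compound for one week at 30 degrees C before staining; 100% = mean of all compound wells on the same plate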). The following applies: S. cerevisiae aging, superoxide DHE fluorescence; at 10 µM, stronger effect = lower value.
Assay [8] has as its target Beta-adrenergic receptor kinase 1 (Homo sapiens) (UniProt P25098). Kind of assay: GRK2 binders displacing RNA aptamer, biochemical, validation, human GRK2, bead flow cytometry (AID 488806;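 active means aptamer binding inhibition above 30%, about 3 SD of noise from non-fluorescent compounds; inactive means inhibition at or below 30%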). To be noted: bead-bound GRK2, FAM-aptamer displacement, at 10 µM, stronger effect = higher value.
Assay [9] addresses Beta-2 adrenergic receptor (Homo sapiens) (UniProt P07550). Kind of assay: agonist-induced loss of surface beta2AR – cell-based, FAP fluorogen, flow cytometry, validation set, pilot screen (AID 504459;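 active means percent response above 42, roughly 3 SD of non-fluorescent test compounds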;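 further: agonist-driven loss of surface beta2AR via internalization measured by FAP dye flow cytometry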). The following applies: Am2.2-beta2AR cells, at 10 µM, stronger effect = higher value.
Assay [10] deals with AP-2 complex subunit beta (Homo sapiens) (UniProt P63010). Description: beta-arrestin/AP2 interaction blockers – biochemical, validation set, GST-AP2 beads, flow cytometry, pilot screen (AID 504541;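 active means inhibition above 54%, about 3 SD of non-fluorescent compounds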;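 further: AP2 carries R879A mutation and is captured from E. coli lysate; bead-bound FITC arrestin peptide fluorescence measuring arrestin peptide binding to AP2; 0% = DMSO wells and 100% = excess unlabeled arrestin peptide control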). To be noted: FITC arrestin peptide, at 10 µM, stronger effect = higher value, AP2 beta2 appendage fragment, R879A mutant.
AP-2 complex subunit beta (Homo sapiens), sequence (P63010 whole entry, looked up, the tested form may be a part, one chain of several): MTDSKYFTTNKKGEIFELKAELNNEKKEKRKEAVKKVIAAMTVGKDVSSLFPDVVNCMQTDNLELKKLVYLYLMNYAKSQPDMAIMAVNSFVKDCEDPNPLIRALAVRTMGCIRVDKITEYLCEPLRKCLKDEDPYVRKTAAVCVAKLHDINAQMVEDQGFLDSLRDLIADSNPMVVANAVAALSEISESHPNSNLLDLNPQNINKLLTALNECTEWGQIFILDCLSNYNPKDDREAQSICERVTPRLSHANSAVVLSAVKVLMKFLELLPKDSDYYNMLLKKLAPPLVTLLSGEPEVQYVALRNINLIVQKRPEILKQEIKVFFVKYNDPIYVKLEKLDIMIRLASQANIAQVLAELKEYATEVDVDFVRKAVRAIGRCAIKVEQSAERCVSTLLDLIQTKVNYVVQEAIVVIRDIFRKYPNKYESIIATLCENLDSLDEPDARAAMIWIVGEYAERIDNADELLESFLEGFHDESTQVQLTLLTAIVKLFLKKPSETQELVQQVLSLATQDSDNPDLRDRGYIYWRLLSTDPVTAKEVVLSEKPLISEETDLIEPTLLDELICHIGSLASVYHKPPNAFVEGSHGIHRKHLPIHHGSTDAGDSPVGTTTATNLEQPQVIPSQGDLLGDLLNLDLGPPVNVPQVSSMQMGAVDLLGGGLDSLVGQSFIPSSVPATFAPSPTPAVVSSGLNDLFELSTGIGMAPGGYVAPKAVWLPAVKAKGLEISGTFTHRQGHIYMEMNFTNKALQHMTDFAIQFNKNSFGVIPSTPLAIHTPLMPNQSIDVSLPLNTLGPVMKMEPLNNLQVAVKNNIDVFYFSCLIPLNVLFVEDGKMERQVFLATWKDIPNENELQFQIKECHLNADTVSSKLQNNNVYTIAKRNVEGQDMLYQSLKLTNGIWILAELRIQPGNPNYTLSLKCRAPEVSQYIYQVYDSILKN
Assay [11] can be described thus: cytosolic pH regulators acting via V-ATPase – S. cerevisiae, pHLuorin, HTS validation (AID 504600; in the data active means response above about 15%;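 further: plate controls were DMSO for no effect and reference compound for full effect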). The following applies: V-ATPase proton transport, at 10 µM, stronger effect = higher value.
For assay [12], the system named is anti-desmoglein-3 scFv antibody binding to human DSG3. Kind of assay: blockers of pathogenic pemphigus antibody–desmoglein-3 binding – biochemical, validation compound set, bead-based, flow cytometry, pilot screen (AID 588368;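 active means binding below the plate cutoff, the plate median minus 3 SD, with a reading above zero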;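 further: signal is the median channel fluorescence of bead-bound GFP antibody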). The following applies: Protein G beads, DSG3-Fc, scFv-GFP binding, at 10 µM, stronger effect = lower value.
A short description of assay [13]: Nile Red efflux blockade in pump-expressing yeast – validation compound set, multiplex, phenotypic, pilot screen (AID 588506).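 Further: Nile Red retained in cells so higher fluorescence means more efflux inhibition; 0 = negative control wells and 1 = enniatin B 25 µM full block.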 The following applies: S. cerevisiae pump-expressing triplex, Nile Red efflux flow cytometry; at 10 µM; stronger effect = higher value; the pumps come from Candida albicans.
Assay [14] deals with ATP-binding cassette sub-family B member 6 (Homo sapiens) (UniProt Q9NP58). Description: blockers of ABCB6-driven porphyrin uptake – K562-ABCB6 cells, flow cytometry, validation set, pilot screen (AID 588550;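 active means inhibition above the screen-wide mean plus 3 SD, about 51%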;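 further: 0% = DMSO wells and 100% = benzethonium chloride 70 µM positive control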). To be noted: K562-ABCB6 porphyrin accumulation, 1 h, at 10 µM, stronger effect = higher value.
ATP-binding cassette sub-family B member 6 (Homo sapiens), sequence (Q9NP58 whole entry, looked up): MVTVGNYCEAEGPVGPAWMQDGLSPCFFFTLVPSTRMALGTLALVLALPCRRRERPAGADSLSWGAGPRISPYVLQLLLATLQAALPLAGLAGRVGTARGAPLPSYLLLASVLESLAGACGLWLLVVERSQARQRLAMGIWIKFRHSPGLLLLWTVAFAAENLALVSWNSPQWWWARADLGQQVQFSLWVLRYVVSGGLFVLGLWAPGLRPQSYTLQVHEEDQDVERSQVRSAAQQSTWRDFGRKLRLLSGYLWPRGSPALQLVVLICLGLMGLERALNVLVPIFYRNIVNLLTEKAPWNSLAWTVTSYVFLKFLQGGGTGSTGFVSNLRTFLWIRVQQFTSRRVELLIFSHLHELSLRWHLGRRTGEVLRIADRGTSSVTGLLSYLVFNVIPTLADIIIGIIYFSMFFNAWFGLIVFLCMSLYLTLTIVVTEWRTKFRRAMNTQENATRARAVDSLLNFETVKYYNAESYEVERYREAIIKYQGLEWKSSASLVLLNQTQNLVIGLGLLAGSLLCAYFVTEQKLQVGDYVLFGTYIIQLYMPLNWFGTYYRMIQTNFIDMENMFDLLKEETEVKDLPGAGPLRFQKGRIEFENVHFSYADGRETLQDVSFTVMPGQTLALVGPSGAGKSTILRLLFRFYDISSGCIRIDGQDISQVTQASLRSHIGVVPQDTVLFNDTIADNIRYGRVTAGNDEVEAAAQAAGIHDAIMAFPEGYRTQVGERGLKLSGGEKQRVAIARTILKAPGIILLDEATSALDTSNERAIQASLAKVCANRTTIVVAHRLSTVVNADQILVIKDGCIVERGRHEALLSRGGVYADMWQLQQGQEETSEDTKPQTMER
A short description of assay [15]: AML differentiation inducers, ER-HoxA9 marrow cells – cell-based, GFP/MAC1 double positive, flow cytometry, validation set, primary screen (AID 588685;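 active means differentiation response of at least 50%, scaled between solvent and reference control, from cells with both markers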;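 further: compound exposure lasts four days before antibody staining and flow analysis; 0% = DMSO wells and 100% = 5 µM fulvestrant positive control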). To be noted: stronger effect = higher value, normalized: vehicle 0, fulvestrant 100.
Assay [16] in a line: yeast AGP1-GFP level changes, GLN3 branch – cell-based, multiplex flow cytometry, S. cerevisiae, primary screen (AID 1887;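 active means GFP signal above the screen-wide mean plus 3 SD, that is over about 124.5% of the solvent control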;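 further: AGP1-GFP fusion strain of S. cerevisiae within a five-strain barcoded multiplex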). The following applies: 3 h, at 10 µM, stronger effect = higher value.

Results filed as inconclusive are left out. Active and inactive are the calls of the source.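 How the source made its calls, unless noted: active means efflux inhibition above 0.42, the validation set average plus 4 SD; inconclusive means no clear call, values can overlap the other calls; inactive means the rest.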

Beta-2 adrenergic receptor (Homo sapiens), sequence (P07550 whole entry, looked up): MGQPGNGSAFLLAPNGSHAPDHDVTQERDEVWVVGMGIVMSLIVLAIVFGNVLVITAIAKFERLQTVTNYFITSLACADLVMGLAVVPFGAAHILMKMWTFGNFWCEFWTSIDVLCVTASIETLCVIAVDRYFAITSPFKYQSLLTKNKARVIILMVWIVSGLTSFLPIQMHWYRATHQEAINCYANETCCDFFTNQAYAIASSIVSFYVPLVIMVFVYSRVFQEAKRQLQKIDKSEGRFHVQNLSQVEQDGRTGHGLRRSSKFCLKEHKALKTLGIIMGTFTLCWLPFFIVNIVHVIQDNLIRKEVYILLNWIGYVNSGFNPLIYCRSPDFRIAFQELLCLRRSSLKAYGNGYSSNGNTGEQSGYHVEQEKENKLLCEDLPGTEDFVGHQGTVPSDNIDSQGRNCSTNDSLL
Beta-adrenergic receptor kinase 1 (Homo sapiens), sequence (P25098 whole entry, looked up): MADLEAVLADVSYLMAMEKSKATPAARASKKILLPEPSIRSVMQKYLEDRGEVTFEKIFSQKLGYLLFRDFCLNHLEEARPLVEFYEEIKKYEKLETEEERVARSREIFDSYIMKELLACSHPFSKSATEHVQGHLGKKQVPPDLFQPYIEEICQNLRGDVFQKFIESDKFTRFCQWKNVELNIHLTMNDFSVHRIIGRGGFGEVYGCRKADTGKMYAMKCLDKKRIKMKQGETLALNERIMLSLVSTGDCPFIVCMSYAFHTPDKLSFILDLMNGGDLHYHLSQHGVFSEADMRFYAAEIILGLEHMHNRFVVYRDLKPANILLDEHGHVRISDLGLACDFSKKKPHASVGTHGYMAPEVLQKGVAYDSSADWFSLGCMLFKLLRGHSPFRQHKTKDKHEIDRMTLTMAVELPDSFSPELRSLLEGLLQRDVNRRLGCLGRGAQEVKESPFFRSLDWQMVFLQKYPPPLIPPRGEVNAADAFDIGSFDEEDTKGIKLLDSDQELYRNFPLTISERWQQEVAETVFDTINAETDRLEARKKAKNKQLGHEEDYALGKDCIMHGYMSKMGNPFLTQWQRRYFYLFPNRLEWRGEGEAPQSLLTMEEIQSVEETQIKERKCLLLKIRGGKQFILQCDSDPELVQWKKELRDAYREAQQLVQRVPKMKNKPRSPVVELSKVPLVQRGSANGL

A word on the inhibition: it is the change of the read-out against control, counted positive when it falls. `CC12CCC(C(=O)N3CCCCC3)([C@H](Br)C1=O)C2(C)C` (stereo not given in full): the percent of DMSO control GFP in assay [1] is 90.6% (inactive). Moreover, the GFP response vs DMSO in assay [2] was 119% (inactive); in assay [4] it was 78.7% (inactive). Also, the percent response of DMSO control in assay [3] is 101% (inactive). The compound further returned a double positive events in assay [5] of 65.8%. In [5], the vesicle binding response was 272% (inactive). For the same compound, the inhibition is 8.4% (inactive) in assay [6], -4.61% (inactive) in [10] and 11% (inactive) in [14]. Moreover, in assay [7], the superoxide response (% of plate) is 101% (inactive). For the same compound, the aptamer binding inhibition in [8] was -1% (inactive). Besides, the response in [9] was -6.79% (inactive); in assay [11], 0.52% (inactive). The binding (% of control) in [12] is 98.5% (inactive). Moreover, in assay [13], the efflux inhibition (fraction of control) was -0.13 (inactive). Further, the differentiation response in assay [15] was -1.64% (inactive).
As for `CCOC(=O)c1c(C)oc2cc(Br)c(OC(C)C(=O)OCC)cc12` (stereo not given), the percent of DMSO control GFP in [1] is 95% (inactive). The GFP response vs DMSO in assay [2] was 119% (inactive); in assay [4], 84.7% (inactive). Further, the percent response of DMSO control in assay [3] was 102% (inactive). In [5], this compound registered a double positive events of 60.7%. Moreover, the vesicle binding response in assay [5] is 238% (inactive). For the same compound, the values for the inhibition in assay [6], in assay [10] and in assay [14] were 2.58% (inactive), 1.62% (inactive) and 12% (inactive), respectively. For the same compound, in assay [7], the superoxide response (% of plate) is 93% (inactive). Moreover, the aptamer binding inhibition in [8] is 7% (inactive). For the same compound, the response in [9] is 4% (inactive); in [11] it was -3.94% (inactive). Besides, the binding (% of control) in assay [12] is 101% (inactive). In [13], the efflux inhibition (fraction of control) was -0.31 (inactive). For the same compound, in assay [15], the differentiation response is -1.64% (inactive).
Take `COc1ccc(C2C3C(C)=NN=C3CC(C)(O)C2C(C)=O)cc1` (stereo not given): the percent of DMSO control GFP in [1] is 99.5% (inactive). Also, in [3], the percent response of DMSO control is 97.7% (inactive). In addition, in [4], the GFP response vs DMSO is 94% (inactive). Further, the GFP response, % of DMSO in [16] was 96.9% (inactive). This compound also yielded a double positive events in [5] of 60.7%. Also, the vesicle binding response in assay [5] is 265% (inactive). Further, the inhibition is 13.2% (inactive) in assay [6], 12.8% (inactive) in assay [10] and 3% (inactive) in assay [14]. Also, the superoxide response (% of plate) in assay [7] is 103% (inactive). Further, in assay [8], the aptamer binding inhibition is 6% (inactive). For the same compound, the results for the response in assay [9] and in assay [11] were -1.78% (inactive) and 2.14% (inactive), respectively. Further, the binding (% of control) in assay [12] was 101% (inactive). Further, the efflux inhibition (fraction of control) in [13] is -0.21 (inactive). Further, the differentiation response in assay [15] was -18.4% (inactive).
Take `CC(=O)N1N=C(c2cccs2)CC1c1ccc(C)o1` (stereo not given): the percent of DMSO control GFP in assay [1] is 92.8% (inactive). The GFP response vs DMSO was 131% (inactive) in assay [2] and 78.7% (inactive) in [4]. In addition, in assay [3], the percent response of DMSO control is 91.3% (inactive). The same compound showed a double positive events in assay [5] of 55.8%. For the same compound, the vesicle binding response in assay [5] is 145% (inactive). Also, the inhibition is 11.3% (inactive) in assay [6], -6.28% (inactive) in assay [10] and 9% (inactive) in assay [14]. The superoxide response (% of plate) in assay [7] is 117% (inactive). Moreover, in assay [8], the aptamer binding inhibition is 0% (inactive). Moreover, the response in assay [9] was -10.5% (inactive); in assay [11] it was -0.52% (inactive). In addition, the binding (% of control) in assay [12] is 96.7% (inactive). Also, the efflux inhibition (fraction of control) in [13] is 0.45 (active). Moreover, the differentiation response in assay [15] was -4.91% (inactive).
As to `Cc1oc2ccc(OC(=O)c3cccs3)cc2c1C(=O)OC(C)C`, the percent of DMSO control GFP in assay [1] was 91.2% (inactive). In addition, the percent response of DMSO control in assay [3] was 92.5% (inactive). In addition, in assay [4], the GFP response vs DMSO was 115% (inactive). The GFP response, % of DMSO in assay [16] is 94.9% (inactive). This compound gave a double positive events in assay [5] of 64.6%. Moreover, the vesicle binding response in assay [5] was 205% (inactive). In addition, the inhibition in assay [6] was -4.52% (inactive); in assay [10], -7.21% (inactive); in assay [14], 2% (inactive). Also, the superoxide response (% of plate) in assay [7] was 96% (inactive). In addition, the aptamer binding inhibition in assay [8] is 1% (inactive). In addition, the results for the response in assay [9] and in assay [11] were -19.3% (inactive) and -4.85% (inactive), respectively. The binding (% of control) in assay [12] was 105% (inactive). In addition, the efflux inhibition (fraction of control) in assay [13] was -0.09 (inactive). The differentiation response in assay [15] is -4.99% (inactive).
